From PubChem BioAssay
In the library only some 28% were active in any assay of this set; here they are far more common.
PLK1 PBD inh – blocks phosphopeptide binding to human Plk1 polo box domain | Plk1 PBD phosphopeptide binding, fluorescence polarization | inhibition, %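 (tested at about 20 µM)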 | 97,000 compounds, 0.13% hits | AID 693; in the data active = inhibition above about 34%, passing the limit was not always enough
Target sequence (P53350 whole entry, looked up, the tested form may be a part): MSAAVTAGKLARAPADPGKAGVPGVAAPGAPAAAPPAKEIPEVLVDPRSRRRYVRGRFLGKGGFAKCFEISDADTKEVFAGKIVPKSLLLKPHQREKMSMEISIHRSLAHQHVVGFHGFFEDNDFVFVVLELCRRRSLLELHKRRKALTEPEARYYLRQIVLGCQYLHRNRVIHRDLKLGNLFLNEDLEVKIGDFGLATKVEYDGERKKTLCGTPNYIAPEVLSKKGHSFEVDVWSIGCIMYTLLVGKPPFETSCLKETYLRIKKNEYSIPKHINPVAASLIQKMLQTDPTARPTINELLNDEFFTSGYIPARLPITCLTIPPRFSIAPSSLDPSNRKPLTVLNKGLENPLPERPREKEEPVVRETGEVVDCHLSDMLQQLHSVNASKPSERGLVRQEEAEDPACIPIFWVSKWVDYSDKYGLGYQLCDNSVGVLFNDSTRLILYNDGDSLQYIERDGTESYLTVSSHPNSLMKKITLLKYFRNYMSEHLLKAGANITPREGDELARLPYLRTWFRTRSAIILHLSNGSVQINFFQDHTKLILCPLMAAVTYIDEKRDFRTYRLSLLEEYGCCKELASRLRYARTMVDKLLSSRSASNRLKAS
PLK1 kinase inh – blocks human PLK1 kinase activity. P53350. inhibition, % at 10 µM. AID 619. recombinant PLK1 kinase, TR-FRET peptide phosphorylation. 97,000 compounds, 0.53% hits;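 active = inhibition of 50% or more in the single-concentration screen; inactive = inhibition below 50%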;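 note: 0% = DMSO max control and 100% = H-89 dihydrochloride min control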
CYP2C9 act – increases human cytochrome P450 2C9 activity. P11712. recombinant CYP2C9, luciferin-H conversion, luminescence; active compounds read high; factor 1 = untreated enzyme, 0 = blocked. activation factor at 5 µM. 96,000 compounds, 1.4% hits;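 active = activation factor of 2 or more for CYP2C9 at a 5 µM dose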;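 note: 0 = sulfaphenazole-blocked wells and 1 = vehicle-only wells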
CYP2C9 inh – blocks human cytochrome P450 2C9; P11712; CYP2C9 Supersomes, luciferin-H conversion, luminescence; inhibition, % at 5 µM; 96,000 compounds, 20% hits; AID 777;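 active = blocking of liver enzyme CYP2C9 beyond about 50% at 5 µM, limit read from the data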
CYP2C19 activ – cytochrome P450 2C19 (human) activation; 96,000 tested, under 10 active; activation factor at 5 µM; recombinant CYP2C19, luciferin-H EGE luminescence; active compounds read high; 0 = fully inhibited enzyme, 1 = untreated enzyme; P33261;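 active = activation factor of at least 2 at 5 µM in the primary screen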;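 note: 0 = wells with 2.5 mM tranylcypromine and 1 = vehicle-only wells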
CYP2C19 inhib – blocks human cytochrome P450 2C19; inhibition, % at 5 µM; CYP2C19 Supersomes, luciferin-H EGE luminescence, 30 min; 96,000 compounds, 21% hits; P33261;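 active = CYP2C19 inhibition above a set limit at 5 µM in the primary screen, cut at about 50% in these data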;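 note: plate controls were negative control wells for no effect and 2.5 mM tranylcypromine positive control for full effect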
Numbers without * were called inactive; · = not tested or not shown.

SMILES	PLK1 PBD inh	PLK1 kinase inh	CYP2C9 act	CYP2C9 inh	CYP2C19 activ	CYP2C19 inhib
O=c1cc2[nH]c3ccccc3c(=O)n2nc1-c1ccccc1	13	-4	0.3	71*	0.6	37
O=C(O)c1cc(S(=O)(=O)Nc2ccc3oc(=O)sc3c2)ccc1O	-20	-6	0.1	85*	0.8	23
Cc1cnc(NC(=O)c2ccc(-c3nc4ccccc4s3)o2)s1	-25	-6	0.4	56*	0.2	75*
CC(C)(C)c1cccc(Oc2nn[nH]n2)c1	24	-17	1.1	-8	0.3	72*
COc1ccc(Cl)cc1NC(=S)N1CCN(C(=O)c2ccco2)CC1	5	-10	2*	-95	0.6	39
Cn1c(SCC(=O)c2ccccc2)nnc1-c1ccc(O)cc1	13	9	1.8	-78	0.1	93*
C=CCOC(=O)C1=C(C)OC(N)=C(C#N)C1c1ccoc1 (stereo not drawn)	-41	-3	0.7	34	0.2	82*
Cc1ccc2nc3c(cc(C(N)=S)c(=N)n3CCCOC(C)C)c(=O)n2c1	11	-2	0.5	49	0.2	81*
CC1CC(C)CN(CCCNC(=O)c2csc3c2CCCC3)C1 (stereo not drawn)	-30	-13	0.9	14	0.8	24
COc1ccc(NC(=O)CSc2ccccc2)c(OC)c1	9	-12	·	·	·	·
O=C(CSc1nnc(COc2ccc3c(c2)CCCC3)o1)Nc1ccc(F)cc1	-25	4	1.3	-26	0.8	19
O=C(c1ccc(Cl)cc1)N1CCC(O)(CSc2ccc(Cl)cc2Cl)CC1	2	-9	0.8	22	1	0
COc1cc2oc3ccccc3c2cc1N(CC(=O)N(C)C)S(=O)(=O)c1ccc(C)cc1	-10	-15	0.4	63*	0.5	45
COc1ccc(C2CCCN2C(=O)Nc2cccc(C(C)=O)c2)cc1OC (stereo not drawn)	·	·	0.8	20	0.9	10
O=C(NNS(=O)(=O)c1ccccc1[N+](=O)[O-])c1ccc(O)cc1	6	7	0.3	68*	0.6	40
C=CCSc1nc(Oc2ccccc2)c2sccc2n1	-5	-6	0.7	34	0.5	54*
O=S(=O)(c1cccc(-c2nc3ccccc3s2)c1)N1CCOCC1	-2	-1	1	0	0.9	12
O=C(CCC(=O)Nc1ccccc1)NNC(=O)c1cccs1	3	-4	1	-2	1	-3
COC(=O)C1=C(C)NC(=O)/C1=C\c1cccs1	-10	-10	0.4	57*	0.7	26
Cc1cc(=O)[nH]c(SCCCOc2ccc(F)cc2)n1	11	-10	1	1	0.9	14
COC(=O)c1ccc(Oc2ccc(C(C)(C)C)cc2)c([N+](=O)[O-])c1	3	-6	0.4	60*	0.6	38
Cn1c(=O)c(-c2cc(Br)ccc2N)nc2ccccc21	2	-6	0.5	52*	0.1	93*
O=C(Nc1ccncc1)Nc1ccc(F)cc1F	-4	1	0.2	83*	0	97*
Cc1noc(C)c1COC(=O)[C@H](C)NS(=O)(=O)c1ccc(Cl)c(Cl)c1	-3	-1	0.4	62*	0	98*
Cn1cc(C(=O)c2ccc(Cl)cc2Cl)cc1C(=O)N/N=C(\N)COc1ccccc1	9	2	0.8	19	1	2
SMILES	PLK1 PBD inh	PLK1 kinase inh	CYP2C9 act	CYP2C9 inh	CYP2C19 activ	CYP2C19 inhib
O=C(NC1CCN(Cc2ccccc2)CC1)C1CCN(S(=O)(=O)c2cccc3nsnc23)CC1	-33	-3	1.2	-16	0.9	14
O=C(Oc1cccc(NC(=O)c2ccco2)c1)c1cccc(S(=O)(=O)N2CCCCC2)c1	-3	-13	1	4	1.2	-17
CCOC(=O)C1CCN(c2nc3ccccc3nc2C(C#N)C(=O)OCCOC)CC1 (stereo not drawn)	16	-9	0.5	50	0.3	66*
COc1cc(-c2nnc(SCC#CCO)o2)cc(OC)c1OC	5	-9	0.7	29	0.8	16
CCN1CNC(=S)N(c2cc(C)ccc2C)C1	6	-7	1.1	-7	1	-3
COc1ccc(-n2c(Cc3cccn3C)nnc2SCC(=O)Nc2ccc(Cl)cc2)cc1	-14	0	0.1	85*	0.6	37
COC(=O)c1cccc(CSc2nnc(C)s2)c1	-6	-7	0.9	6	0.4	62*
Cc1cc2ncn(C(=O)c3c(-c4ccccc4)noc3C)c2cc1C	4	-10	0.4	58*	0.6	40
CCOc1ccc(C2CC(c3ccc(CC)cc3)Nc3nc(N)nn32)cc1 (stereo not drawn)	·	·	0.6	40	1	0
Cn1nc(-c2ccccc2F)c2cc(C(=O)Nc3ccc4c(c3)OCCO4)sc21	-16	-8	0.2	81*	0.6	42
Cc1cc(C)nc(Sc2c(C)n[nH]c2C)n1	7	-3	1.6	-57	1	0
Cn1c(-c2ccc3c(c2)OCO3)cnc1NCc1ccc(Cl)cc1	14	25	0	99*	0.3	66*
O=C(c1cc2n(n1)C(C(F)(F)F)CC(c1ccc(F)cc1)N2)N1CCCC1 (stereo not drawn)	-5	-4	0.8	23	1	5
N=c1c(-c2nc3ccccc3[nH]2)cc(C(=O)c2cccs2)nn1-c1ccc(Cl)cc1	-2	-11	·	·	·	·
COc1ccc(C(=O)Oc2cc(/C=N/NS(=O)(=O)c3ccccc3)ccc2OC)cc1	-3	-14	0.7	33	0.8	19
COc1ccc(OC)c(C(=O)COC(=O)C2CC3CCCC(C2)C3=O)c1 (stereo not drawn)	-15	-1	1.4	-45	0.5	50*
COc1ccc(Br)cc1C(=O)Nc1nnn(C)n1	-20	1	1.8	-75	0.8	24
COC(=O)c1ccc(/C=N/OCC(=O)NC2CCCC(C)C2C)cc1 (stereo not drawn)	5	-3	0.6	40	0.8	23
CCOC(=O)CSc1nnc([C@H](Cc2ccccc2)NC(=O)OC(C)(C)C)o1	-3	-15	1	1	0.6	41
COc1ccc(NC(=O)CSc2nccn2-c2cccc(OC)c2)cc1	15	12	0.3	70*	0.4	59*
O=C(OCC(=O)N(C1CCCCC1)C1CCCCC1)c1ccncc1	·	·	0.3	65*	0	99*
